The source of these data is PubChem BioAssay AID1042 (National Center for Advancing Translational Sciences (NCATS), 2008).

This assay is described as follows: CDH13 Derepression/Induction Secondary Assay for qHTS Assay for Epigenetic Modulators. The following applies: H358 cells, CDH13 mRNA qPCR, 72 h; stronger effect = higher value. The source says: NIH Molecular Libraries Screening Centers Network [MLSCN] NIH Chemical Genomics Center [NCGC] MLSCN Grant: 1 X01 MH079860-01 Assay Provider: Elisabeth D. Martinez, University of Texas SW Medical Center NCGC Assay Overview: This secondary assay characterizes selected actives identified in the qHTS of the Locus Derepression (LDR) assay (PubChem AID 597). The LDR assay detects the derepression of a GFP reporter that is stably integrated in a region of the genome of murine c127i mammary cells that is presumably silenced. Compounds that cause derepression of the locus to express GFP are identified by enumerating GFP positive cells using a laser-scanning microplate cytometer. Selected LDR actives were assayed for the induction of CDH13 gene expression, a gene silenced by methylation of its promoter. […]
NCGC Assay Protocol Summary Exponentially growing H358 non-small cell lung cancer cells were treated daily with fresh media containing the indicated concentrations of compounds for 72 hr. Cellular RNA was extracted, quantified, DNAse treated and reverse transcribed. The resulting cDNA was amplified in TaqMan real time quantitative PCR assays (Applied Biosystems) containing validated primers specific for CDH13 (Hs00169908.m1). […] Gene expression was measured by fold-induction over control DMSO-treated samples (36-37 average cycle time). […]

Records with an inconclusive call do not appear. Unmarked numbers belong to inactive results.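 How the source made its calls: active means raised CDH13 expression over DMSO controls, judged by fold change in triplicate runs, no set cutoff; inconclusive means doubtful CDH13 rise, criteria not stated; inactive means no rise, falls in expression ignored.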

`CN1CSC(=S)N(C)C1`: the fold change is 1.
